# esBAF inh – blocks esBAF chromatin remodeling in mouse ES cells; Bmi1-luciferase knock-in reporter, 24 h; 100% = twice the neutral-well signal; reporter increase, % at 12.5 µM; hit rate 2% among 350,000; in the data active means activation above about 40%; inconclusive means no clear call, values can overlap the other calls;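 further: 0% = median of the plate's neutral control wells and 100% = double that signal; a rise in the Bmi1 reporter signal indicates esBAF inhibition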
# MITF TRPM1 HTS – increases MITF-driven TRPM1 promoter luciferase signal; hit rate 0.75% among 300,000; SK-MEL-5 TRPM1-promoter luciferase, 24 h; % of positive control, neutral wells = 0; activation, % at 12.5 µM;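 active means mean activation of at least 80% with every replicate also reaching 80%; inconclusive means mean reaches 80% but some replicate falls short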;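 further: 0% = neutral control wells and 100% = parthenolide positive control wells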
# PAX8 inh HTS – lowers PAX8-driven luciferase in RMG-I cells | inhibition, % at 12.6 µM | hit rate 1.2% among 360,000 | RMG-I TPO-luciferase reporter, SteadyGlo, 24 h;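 active means mean replicate inhibition at least 60% with every replicate also reaching 60%; inconclusive means only one of the two criteria is met; inactive means mean below 60% and not all replicates reaching 60%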;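 further: luciferase light reporting Pax8 driven TPO promoter activity; plate controls were median of neutral control wells for no effect and mitoxantrone controls for full effect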
# EWS-Fli block – blocks EWS/Fli oncoprotein-driven transcription; A673 NR0B1-luciferase reporter, viability-normalised; inhibition, % at 12.6 µM; hit rate 0.67% among 350,000;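 active means mean inhibition of at least 50% after viability correction, with every replicate also passing that limit; inconclusive means mean reaches 50% but only one of two replicates passes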;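 further: firefly luciferase signal divided by Alamar Blue viability fluorescence both relative to DMSO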
# Wnt act – activators of Wnt/beta-catenin signaling; Wnt/beta-catenin reporter cell assay, activator, plate reader; activation, % at 9.35 µM; hit rate 1.2% among 300,000; AID 743398; in the data active means activation above about 30%, passing the limit was not always enough; inconclusive means no clear call, values can overlap the other calls;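 further: 0% = neutral control wells and 100% = positive control wells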
# MITF TRPM1 inh – MITF TRPM1 promoter inhibition in SK-MEL-5 cells | SK-MEL-5 TRPM1 promoter luciferase, 24 h | inhibition, % at 12.5 µM | hit rate 0.83% among 330,000;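 active means mean inhibition across replicates of 60% or more, whatever share of single replicates reaches that level; inconclusive means some that reach 60%, reason not given; inactive means mean inhibition across replicates below 60%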
# * marks the source's active call; other numbers are inactive results; ? = inconclusive; . = not tested or not shown. An excerpt weighted towards active compounds, which were near 4% of everything screened.
SMILES,esBAF inh,MITF TRPM1 HTS,PAX8 inh HTS,EWS-Fli block,Wnt act,MITF TRPM1 inh
O=C(NC1CCCCC1)C(c1cccnc1)N(C(=O)CCl)c1ccccc1Cl (stereo unspecified),.,-18,101*,48,0,20
CSC1=NC(C(Cl)(Cl)Cl)N=C(c2ccc(C)cc2)N1 (stereo unspecified),.,7,-9,59*,-3,-4
CCOC(=O)N1CCN(Cc2ccc(O)c3ncccc23)CC1,.,.,31,11,-1,.
COc1ccc(N2CCN(C(=O)c3ccc4nc(N5CCCCC5)sc4c3)CC2)cc1,62*,50,-109,-42,12,-48
C[C@H](NC(=O)c1nc[nH]c1C(=O)N[C@@H](Cc1ccccc1)C(=O)OC(C)(C)C)C(=O)OC(C)(C)C,7,0,22,5,-5,1
COc1cccc(C(=O)Nc2ccc3c(c2)C(=O)N(C)C[C@H](OC)[C@H](C)CN(C)[C@@H](C)CO3)c1,4,.,.,-6,.,.
COc1ccc(C(=O)CCNc2cccc(Cl)c2)cc1,.,74,-114,.,69*,-70
COc1cc(/C=N/n2cnnc2)ccc1OCc1ccc(C)cc1,57*,71,.,.,.,-70
Fc1ccc(NC(=S)NNc2ncc(C(F)(F)F)cc2Cl)c(F)c1,.,-62,85*,24,-5,?
C[C@@H]1CN([C@H](C)CO)C(=O)c2cc(NC(=O)c3ccccc3)ccc2O[C@@H](C)CCCCO[C@@H]1CN(C)S(=O)(=O)c1cccs1,-5,.,-6,14,.,.
O=C(Nc1ccccc1)Nc1ccc(NC(=O)c2ccccc2O)cc1,16,7,2,-7,2,0
Cc1nc(NC(=O)Nc2ccc(Cl)cc2)sc1C,58*,78,-218,-132,15,-73
CCNC(=O)Nc1ccc2c(c1)C(=O)N(C)[C@@H]1CC[C@@H](CC(=O)NCCN3CCCC3)O[C@H]1CO2,4,.,-15,-1,.,.
CC1=CC(=O)C(C(C)C)=C/C1=N/OS(=O)(=O)c1ccccc1,.,.,94*,42,5,17
CCCN(CC(=O)Nc1ccccc1C)C(=O)COc1c(C)cccc1C,8,0,-5,-5,-2,3
O=C(CCc1nnc(C2CCCCC2)o1)N1CCN(C2CCCCC2)CC1,.,2,5,2,0,-2
O=c1c(-c2ccccc2)nc(-c2ccccc2)cn1O,54*,33,.,.,.,-33
O=C(O)c1ccccc1-c1ccccc1C(=O)Nc1ccc(-c2nc3cc(Cl)ccc3o2)cc1,.,0,-67,-78,35*,4
O=C(O)c1ccc(Cn2cc(/C=C\[N+](=O)[O-])c3ccccc32)o1,-6,.,22,21,-1,9
O=C(c1ccc(F)cc1)N1CC(=O)N2[C@H](CO)[C@@H](c3ccc(/C=C/c4ccccc4)cc3)[C@H]2C1,.,.,16,-3,.,.
COC(=O)C1=C(C)Nc2nc3ccccc3n2C1c1cc(OC)c(OC)c(OC)c1 (stereo unspecified),.,.,3,16,44*,.
CC(C)=CC(=O)Nc1ccc(Cl)cc1,.,89*,-237,-77,45*,-87
O=C(Nc1ccccc1SC(=O)c1ccccc1)c1ccccc1,17,.,-68,-29,-3,.
C[C@@H]1CCCCO[C@H](CN(C)S(=O)(=O)c2ccc(Cl)cc2)[C@H](C)CN([C@@H](C)CO)C(=O)c2cc(N(C)C)ccc2O1,3,.,77*,-1,.,.
Cc1cc(C)c(-c2nc3ccccc3s2)[nH]1,76*,15,-124,-66,14,-18
SMILES,esBAF inh,MITF TRPM1 HTS,PAX8 inh HTS,EWS-Fli block,Wnt act,MITF TRPM1 inh
COc1ccc(-c2cc(=O)c3cc(OC)ccc3[nH]2)cc1,-26,-16,.,.,.,17
CCOc1ccc(-c2cc(C(=O)N/N=C(\C)c3cccnc3)c3ccccc3n2)cc1,20,88*,-80,.,20,-88
Cc1onc(C(=O)Nc2ccc(OC(F)(F)F)cc2)c1[N+](=O)[O-],-2,68,.,.,.,-63
COc1ccc(C(=O)CNc2cccc(F)c2)cc1,63*,72,-61,-70,19,-68
O=[N+]([O-])c1ccc(CSc2nc3ccccc3[nH]2)cc1,72*,?,-150,-77,21,-88
COc1ccc(NC(=O)Nc2ccc3c(c2)C(=O)N([C@H](C)CO)C[C@H](C)[C@H](CN(C)Cc2ccccc2)OCCCC[C@@H](C)O3)cc1,-2,.,-7,48,.,.
CS(=O)(=O)Nc1ccc2c(c1)[C@@H]1C[C@H](CC(=O)NCC(F)(F)F)O[C@@H](CO)[C@@H]1O2,1,.,-14,0,.,.
CSCC(=O)Nc1nc(-c2ccc3c(c2)OCCO3)cs1,.,44,-152,-57,13,-47
Cc1cccc(C2NC(=O)c3c(sc(C)c3C)N2)c1O (stereo unspecified),16,-9,.,.,.,11
Cc1ccc(S(=O)(=O)N(C)C[C@@H]2Oc3ccc(NS(=O)(=O)c4ccccc4)cc3C(=O)N([C@@H](C)CO)C[C@H]2C)cc1,2,.,.,-7,.,.
Clc1ccc(-c2cn3c(n2)SCC3)cc1,56*,80,-249,-124,47*,-76
CC1CCCC(NCC(O)COC(c2ccc(F)cc2)c2ccc(F)cc2)C1C (stereo unspecified),2,-85,?,41,-1,86*
Cc1ccc(OCC(=O)O/N=C(\N)c2ccncc2)c(C)c1,69*,161*,-107,-108,20,-160
Clc1ccc(OCc2nc(-c3ccccn3)no2)c(Br)c1,-14,.,-53,24,11,.
COc1cc(Cl)c(S(=O)(=O)N2CCCC2)cc1Cl,.,10,-4,1,0,-11
C[C@@H]1CN([C@@H](C)CO)C(=O)c2cc(NC(=O)CCC(F)(F)F)ccc2O[C@H]1CN(C)S(=O)(=O)c1ccc(F)cc1,-2,.,-11,2,.,.
O=C(Nc1ccc(F)cc1)N1CC(=O)N2[C@@H](CO)[C@H](c3ccc(-c4ccc(F)cc4)cc3)[C@@H]2C1,.,.,101*,-3,.,.
CN(C)C(=O)[C@@H]1[C@@H](CO)[C@@H]2Cn3c(ccc(C4=CCCC4)c3=O)[C@H]1N2CC1CCOCC1,-5,.,.,-9,.,.
C/C(=N\Nc1ccccn1)c1ccc(C(C)C)cc1,64*,125*,-121,-69,5,-126
COc1ccc(/C(O)=C2/C(=O)C(=O)N(CCN3CCOCC3)C2c2ccccn2)cc1 (stereo unspecified),44*,3,-89,.,?,-2
C[C@H]1CCCCO[C@H](CN(C)C)[C@@H](C)CN([C@@H](C)CO)C(=O)c2cc(NC(=O)c3ccncc3)ccc2O1,-2,.,-17,-3,.,.
O=C(NCC1CCCCC1)c1cc2ccccc2cc1O,54*,29,-139,-13,17,-29
O=c1oc(Cl)c(Cl)c2ccccc12,7,-89,-13,-9,-2,90*
O=C(Cc1cccs1)N/N=C/C=C/c1ccccc1,.,-1,107*,-5,-1,-3
COc1ccccc1NC(=O)N1C[C@@H]2[C@H](c3ccccc31)[C@@H](CO)N2CC1CCCC1,-1,.,6,0,.,.
